Assay outcomes from PubChem.
Hits are enriched below; roughly 2.9% of the tested compounds scored in any of these assays.
Pf gametocyte: kills late stage P. falciparum gametocytes; P. falciparum stage V gametocytes, ATP luminescence, 24 h; inhibition, % at 10.9 µM; 150,000 tested, 0.065% active;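 active means inhibition above the mean plus 3 SD of compounds within the control limits, set per campaign, cut at about 38% in these data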;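 further: 0% = DMSO wells and 100% = medium only without gametocytes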
14-3-3 Bad inh: disrupts binding of bovine 14-3-3 zeta to phospho-Bad peptide. TR-FRET 14-3-3zeta/Dy647-pBad peptide displacement, 1 h. P63103. 220,000 tested, 0.71% active. inhibition, % at 21.7 µM;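 active means inhibition above about 70%, limit read from the data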;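 further: 0% = full 14-3-3 plus peptide FRET controls and 100% = background without 14-3-3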
Target sequence (P63103 whole entry, looked up): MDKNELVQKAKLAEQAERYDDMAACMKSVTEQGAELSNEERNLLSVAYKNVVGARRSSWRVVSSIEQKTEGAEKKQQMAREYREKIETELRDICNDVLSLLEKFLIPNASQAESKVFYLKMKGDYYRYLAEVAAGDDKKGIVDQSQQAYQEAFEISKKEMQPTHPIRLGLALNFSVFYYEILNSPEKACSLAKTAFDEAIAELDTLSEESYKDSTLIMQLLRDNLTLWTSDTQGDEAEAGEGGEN
Bim-Mcl-1: human Bim-Mcl-1 interaction inhibition. inhibition, % at 10 µM. AID 1009. Bead-based flow cytometry, Bim peptide-Mcl-1 binding. Q07820. 190,000 tested, 0.1% active; in the data active means inhibition above about 40%;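 further: 0% = no compound tracer wells and 100% = peptide blocker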
Target sequence (Q07820 whole entry, looked up): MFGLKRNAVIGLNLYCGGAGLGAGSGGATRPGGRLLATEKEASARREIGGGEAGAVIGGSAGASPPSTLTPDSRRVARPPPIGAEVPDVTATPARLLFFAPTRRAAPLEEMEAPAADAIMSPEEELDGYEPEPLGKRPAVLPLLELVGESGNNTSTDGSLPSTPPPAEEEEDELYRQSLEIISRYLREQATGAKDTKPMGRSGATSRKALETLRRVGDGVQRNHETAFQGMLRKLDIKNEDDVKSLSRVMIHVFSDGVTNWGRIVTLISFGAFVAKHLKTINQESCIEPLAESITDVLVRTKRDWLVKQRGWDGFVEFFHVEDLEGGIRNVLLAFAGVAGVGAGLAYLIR
Mcl1 Noxa PPI: disrupts binding of human Mcl-1 to Noxa peptide; TR-FRET Mcl-1/Noxa peptide binding, 2 h; AID 1022; inhibition, % at 21.7 µM; 220,000 tested, 1.5% active; Q07820;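 active means compounds that cut the protein-peptide binding signal by more than 50% relative to plate controls in a single-dose test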;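 further: His-tagged Mcl-1 with rhodamine Noxa BH3 peptide and terbium anti-His antibody; 0% = Mcl-1 plus Noxa peptide wells and 100% = peptide-only wells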
Mcl1-Bid inh: Mcl-1/Bid interaction inhibition; AID 1021; 220,000 tested, 0.97% active; TR-FRET Mcl-1/Bid-Dy647 peptide binding, 1536-well; inhibition, % at 21.7 µM; Q07820;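 active means compounds that cut the binding signal by more than half at the single screening dose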;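 further: His-tagged Mcl-1 with europium anti-His antibody binding Bid BH3 peptide; 0% = Mcl-1 plus peptide wells and 100% = peptide-only wells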
Hck Nef HTS: inhibitors of human Hck kinase activated by Nef | P08631 | Recombinant Hck-YEEI plus Nef, Z-Lyte FRET kinase assay | inhibition, % at 20 µM | 220,000 tested, 0.68% active;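 active means Hck-Nef kinase inhibition above about 50%, limit read from the data; inactive means inhibition below that limit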;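 further: 0% = DMSO with Hck plus Nef and 100% = Hck alone without Nef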
The depositor's hits bear a star; x = no result given; + = active, no number; [ ] = dose if it differs, or a comment.

SMILES | Pf gametocyte | 14-3-3 Bad inh | Bim-Mcl-1 | Mcl1 Noxa PPI | Mcl1-Bid inh | Hck Nef HTS
CC1(C)CC(=O)C2=C(C1)N(c1ccccc1)C(N)=C(C#N)C2c1cccnc1 (centres undefined) | -1 | -6 | 2 | 1 | -34 | 5
S=c1[nH]nc(Cc2noc3ccccc23)n1-c1ccc(Cl)cc1 | 0 | -5 | -4 | 16 | 54* | -6
COc1cc(/C=C2\SC(N)=NC2=O)ccc1OCC(=O)Nc1ccc(C)cc1 | 3 | 97*[fluorescence artefact?] | -1 | 5 | 61* | 93*
Cc1nc2ccc(NC(=O)N3CCCCC3)cc2nc1C | x | -6 | -4 | -4 | -11 | 4
COc1ccc2nc(COC(=O)c3cccc([N+](=O)[O-])c3)c(C(C)=O)[n+]([O-])c2c1 | -16 | 5 | x | 12 | 9 | 8
C/C=C(/C)C(=O)Nc1cccc(C2=NOC3(C2)C[C@H](C(N)=O)N(C(=O)Cc2ccc([N+](=O)[O-])cc2)C3)c1 (some centres undefined) | -19 | 1 | x | 5 | -25 | 25
CCOc1ccccc1/C=N/NC(=O)c1cccc(S(=O)(=O)N(CC)CC)c1 | 1 | -21 | -3 | 4 | -4 | 5
CCOc1ccc(NC(=S)NNc2ccnc3cc(Cl)ccc23)cc1 | -28 | -6 | -12 | 29 | -42 | -6
Cc1ccc(S(=O)(=O)c2c(N)n(/N=C/c3ccco3)c3nc4ccccc4nc23)cc1 | 6 | -5 | -8 | 17 | -5 | 8
CCOc1cccc(=O)c2c(C)n(CC(=O)c3ccccc3)c(C)c12 | -3 | -13 | 2 | 29 | -71 | 14
CCOc1cc(/C=N/Nc2ccc(C(=O)O)cc2)ccc1OC(=O)c1ccccc1C | -5 | 5 | x | 56* | 5 | 15
Cc1c(N=Nc2ccc(O)cc2)c(=O)n(-c2ccccc2)n1C | 10 | -8 | 0 | 10 | -32 | -17
O=C(NCc1ccc(Cl)cc1)C(=O)NCC(c1cccnc1)N1CCN(c2ccc(F)cc2)CC1 (centres undefined) | 6 | -8 | -2 | 12 | -36 | 14
O=C1c2ccc3c4c(ccc(c24)C(=O)N1CCCCO)C(=O)N(CCCCO)C3=O | 18 | 96* | 0 | 26 | 8 | 7
Cc1nc(N)sc1-c1csc(NCc2ccccc2)n1 | 1 | -8 | -2 | -12 | -19 | 0
Cc1ccc(-c2cc(-c3ccc(Cl)cc3)c(C#N)c(N)n2)o1 | -32 | -7 | -1 | 72* | 23 | 16
CCc1cc(C(N)=S)ccn1 | x | 3 | -1 | 53* | -8 | x
COc1ccc(CN(C)CC(=O)NC(C)c2ccccc2)c(OC)c1 (centres undefined) | 18 | 13 | 3 | -24 | 56* | -2
N#CC1=C(O)CCCn2c1nc1ccccc1c2=O | x | 62 | 1 | 30 | -25 | 1
CCN(CC)c1ccc(C(=O)OCC(=O)Nc2ccc3[nH]c(=O)[nH]c3c2)cc1 | 8 | 2 | 2 | 55* | -43 | 3
O=C(O)CCCCC1CCSS1 (centres undefined) | x | 99* | -2 | 74* | 97* | 101*
O=S(=O)(c1ccccc1)N1CCN(Cc2ccccc2C(F)(F)F)CC1 | x | 79* | 0 | 17 | 83* | 10
O=C(c1cccn(Cc2cccc(Cl)c2)c1=O)N1CCOCC1 | 9 | -3 | 1 | 6 | 3 | 0
COc1ccc(-c2ccc(SCC(=O)N3CCOCC3)nn2)cc1 | x | 13 | 0 | 5 | -3 | -1
Cc1cccc(C)c1N1C(=O)c2cccc([N+](=O)[O-])c2C1=O | x | 19 | 0 | 13 | 2 | 2
SMILES | Pf gametocyte | 14-3-3 Bad inh | Bim-Mcl-1 | Mcl1 Noxa PPI | Mcl1-Bid inh | Hck Nef HTS
O=C(NCc1ccco1)c1ccc(N2CCCC2=O)cc1 | x | 0 | 11 | 12 | -21 | -1
Cc1cc(C)c2c(c1)c(C)cc1nnc(SCC(=O)c3cccs3)n12 | x | 73* | -3 | -3 | -15 | 0
Cc1ccc(SCc2cc(=O)n3ccsc3n2)c(C)c1 | x | 3 | -4 | 15 | -6 | 1
CC(Cc1c[nH]c2ccccc12)C(=O)O (centres undefined) | x | 52 | 2 | 57* | -72 | 19
CC(C)(C)c1ccc(CN2N=Nc3ccccc3S2(=O)=O)cc1 | x | 9 | -3 | 77* | 20 | 0
Cc1cc(=O)oc2c(CN3CCC(C)CC3)c(O)c(Cl)cc12 | 9 | -6 | -7 | 19 | -28 | 118*
Cc1ccc(OCC(=O)Nc2ccccc2C(N)=O)cc1 | -46 | x | x | x | x | x
O=c1c2ccccc2sn1-c1ccccc1 | 28 | -39 | -11 | 25 | -58 | 96*
CC(=O)c1cc2ccc(O)cc2oc1=O | 4 | 7 | x | -12 | -17 | +
COc1ccc2c(=O)c3c(=O)n(CCc4ccccc4)c(C)nc3oc2c1 | 1 | x | x | x | x | x
CCOc1nc(Nc2ccc(OC)cc2)nc(OCC)n1 | x | -14 | 1 | 18 | -8 | 3
COc1ccc(C(c2nnnn2C(C)(C)C)N2CCN(c3nc4ccccc4s3)CC2)cc1OC (centres undefined) | x | 7 | -6 | 7 | 0 | -3
O=C1ON=C(c2cccc([N+](=O)[O-])c2)/C1=C/c1ccc(O)cc1 | 7 | 6 | 0 | 66* | -50 | 24
CCCn1nc(NC(=O)c2cccs2)c2cc3cc(OC)ccc3nc21 | -15 | 92*[fluorescence artefact?] | 4 | 17 | 18 | 7
CC(C)c1ccc(N(CC(=O)O)S(=O)(=O)c2cccnc2)cc1 | x | -8 | -2 | 5 | 13 | 17
O=C(Cc1c(F)cccc1Cl)Nc1ccon1 | 6 | -5 | 0 | 3 | 83* | 5
COCCn1nnnc1C(C(C)C)N1CCC(Cc2ccccc2)CC1 (centres undefined) | x | 84* | 3 | 19 | 6 | 3
CC(C)(C)c1ccc(C2CC2C(=O)N/N=C\c2cc3ccccc3nc2Cl)cc1 (centres undefined) | 5 | 84*[fluorescence artefact?] | 0 | -7 | 18 | 0
COc1ccc(/C=N/Nc2nc3ccccc3[nH]2)c(OC)c1OC | -21 | -10 | x | -78 | -209 | 21
Cc1c(Cc2ccccc2)c(=O)oc2c(O)c(O)ccc12 | -34 | 8 | -2 | 88* | -4 | -24
CCOc1cc2c(cc1/C=C1/NC(=O)N(CC(=O)OC)C1=O)OCO2 | x | -6 | 0 | 13 | -33 | 20
Cc1ccccc1CN1CCN(Cc2ccccc2C(F)(F)F)CC1 | x | 75* | 0 | 5 | -7 | 1
O=C(COC(=O)c1cc2ccccc2oc1=O)Nc1cccc(S(=O)(=O)N2CCCCCC2)c1 | x | 10 | -1 | 0 | -23 | 4
